This is an account of results in PubChem BioAssay AID1946 (Johns Hopkins Ion Channel Center, 2009).

Screen size: about 2,400 compounds; about 180 (7.5%) were called active. What follows is part of a selection rich in actives, with near analogues and random picks from the rest. Values without a mark were called inactive.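 Rule for the calls: active = readout below zero, meaning a drop past 3 SD under the dofetilide-free negative control mean; inactive = the rest.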

In this assay the target is Potassium voltage-gated channel subfamily KQT member 2 (Rattus norvegicus) (UniProt O88943). Nature of the assay: rat KCNQ2 channel inhibition by compounds alone, confirmation, counter-screen for hERG block protector project, cell-based, CHO, FluxOR thallium flux (AID 1946). The conditions noted are these: CHO-KCNQ2 cells, FluxOR thallium flux fluorescence; at 10 µM; hits give low values; zero marks the 3-SD hit cutoff. (A counterscreen serves to expose hits that act by an unwanted route or on another target.)
Potassium voltage-gated channel subfamily KQT member 2 (Rattus norvegicus), sequence (O88943 whole entry, looked up): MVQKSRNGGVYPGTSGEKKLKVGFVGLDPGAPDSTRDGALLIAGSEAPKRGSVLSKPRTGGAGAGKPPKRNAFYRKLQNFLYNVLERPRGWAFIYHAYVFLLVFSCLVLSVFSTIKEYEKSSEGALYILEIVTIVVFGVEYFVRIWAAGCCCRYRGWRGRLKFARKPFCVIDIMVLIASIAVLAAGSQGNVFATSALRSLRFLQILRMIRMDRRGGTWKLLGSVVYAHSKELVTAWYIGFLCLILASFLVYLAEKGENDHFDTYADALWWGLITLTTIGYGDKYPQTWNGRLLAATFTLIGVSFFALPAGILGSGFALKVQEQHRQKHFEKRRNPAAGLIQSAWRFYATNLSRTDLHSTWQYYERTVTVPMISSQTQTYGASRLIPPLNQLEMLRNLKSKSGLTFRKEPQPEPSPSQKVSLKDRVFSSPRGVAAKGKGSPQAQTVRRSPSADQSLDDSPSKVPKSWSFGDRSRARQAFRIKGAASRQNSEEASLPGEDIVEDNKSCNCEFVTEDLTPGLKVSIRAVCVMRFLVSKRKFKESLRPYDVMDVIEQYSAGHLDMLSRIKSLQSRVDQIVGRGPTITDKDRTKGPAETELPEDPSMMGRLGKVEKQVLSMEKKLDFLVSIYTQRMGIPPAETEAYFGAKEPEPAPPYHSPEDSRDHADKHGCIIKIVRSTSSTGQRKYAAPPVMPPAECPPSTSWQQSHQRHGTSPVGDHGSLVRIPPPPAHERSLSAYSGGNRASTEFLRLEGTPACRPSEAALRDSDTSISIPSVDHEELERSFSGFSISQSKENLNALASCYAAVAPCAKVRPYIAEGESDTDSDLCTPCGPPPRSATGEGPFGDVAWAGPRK
Regarding `Cc1cc(C)c2nc(NC(=O)C3CCCO3)sc2c1` (centres undefined), the activity change vs negative control is -2.4% (active). Then `CC(NC(=S)NC1CCCCC1)c1ccccc1` (centres undefined), with 29.9%. For the compound `CCCN(C(=O)c1ccco1)c1nnc(-c2ccncc2)s1`, the activity change vs negative control was 7.1%. As for `COc1ccc(-n2ncc3c2CC(C)(C)CC3NC(=O)c2cn[nH]c2)cc1` (centres undefined), the activity change vs negative control is 0.2%. To `CCCn1nnnc1NC(=O)c1cc(Cl)ccc1Cl` belongs -2% (active). To `CN(Cc1ccccc1)C(=S)NC(=O)c1cccs1` belongs 31.2%; to `CCOC(=O)c1nnn(CC(=O)Nc2ccccc2OC)c1C(=O)OCC`, 7.9%; to `CC(=O)c1c(NC(=O)c2ccccc2)[nH]c(-c2ccccc2)nc1=S`, 30.6%. As to `CCCOc1ccc(-c2c(C(=O)N/N=C/c3ccccc3OCC)nnn2-c2nonc2N)cc1`, the activity change vs negative control was 11.7%. To `CCOC(=O)C1CCCN(C(=S)NC(=O)/C=C/c2ccc(F)cc2)C1` (centres undefined) belongs 1.2%. Then `Cc1ccc(-n2c(C)cc(C(=O)CN3CCOCC3)c2C)cc1`, with 10.9%; and `Cc1[nH]n(-c2cccc3ccccc23)c(=O)c1/C=N/c1sc2c(c1C#N)CCC2`, with 23.1%.

Consider `CSc1nc(C)c2c(n1)N(c1ccc(C(C)C)cc1)CC2`, for which the activity change vs negative control was -2.7% (active). To `CN(Cc1ccccc1)C(=O)CCc1ccccc1` belongs 5.4%; to `Cc1nc(NCCc2ccc(S(N)(=O)=O)cc2)c2c(C)c(C)sc2n1`, 15.2%. Then `O=C(NC(=S)N1CCN(c2ccc(C(F)(F)F)cc2[N+](=O)[O-])CC1)c1cccs1`, with 30.1%.

On to `COc1cccc(C(=O)NNC(=O)C(=O)Nc2cccc(Cl)c2C)c1`, for which the activity change vs negative control was 83.6%.

Regarding `C=CCN(CC=C)C(=S)NC(=O)c1ccc([N+](=O)[O-])cc1`, the activity change vs negative control was 72.2%. Then `CCOc1ccc(CCNC(=O)Nc2ccccc2C)cc1OCC`, with 13.5%; and `O=C(COc1ccc2c3c(c(=O)oc2c1)CCC3)N[C@@H](Cc1ccccc1)C(=O)O`, with 31.1%.

For `c1ccc(Cn2ncc3c(N4CCN(C(c5ccccc5)c5ccccc5)CC4)ncnc32)cc1`, the activity change vs negative control is -7.5% (active). To `O=C(NC(=S)Nc1cc(C(F)(F)F)ccc1Cl)c1ccccc1` belongs 8.2%. To `Fc1cccc2sc(Nc3nc4c(F)cccc4s3)nc12` belongs 30.2%; to `COc1cccc(OC)c1C(=O)NC(=S)N1CCN(c2ccc(C(F)(F)F)cc2[N+](=O)[O-])CC1`, -6% (active). `Cn1c(=O)cc(-c2ccccc2)c2ccccc21`: the activity change vs negative control was 2.7%. To `CS(=O)(=O)N1CCC(C(=O)Nc2c(F)cccc2F)CC1` belongs 16.7%; to `COc1cccc(C2C3=C(N=c4s/c(=C\c5ccc(OCC(=O)O)cc5)c(=O)n42)c2ccccc2CC3)c1` (centres undefined), -16.7% (active). Then `COc1cc(OC)cc(C(=O)O/N=C(\N)c2cccc(C)c2)c1`, with 4.9%; and `CC1Cc2ccccc2N1C(=S)NC(=O)C1(C)CC1(Cl)Cl` (centres undefined), with 59.5%; and `O=C(/C=C/Nc1ccc(F)cc1)c1ccco1`, with 12.2%. To `CCNC(=O)C/C(C)=N/NC(=O)C(=O)Nc1ccc(CC)cc1` belongs 26.8%; to `Nc1nc(O)c(N=Nc2ccc(S(N)(=O)=O)cc2)c(=O)[nH]1`, -2% (active); to `Cc1nc(SCC(=O)NCC2CCCO2)c2c3c(sc2n1)CCCC3` (centres undefined), 32.5%. On to `Oc1c(Cl)cc(Cl)cc1/C=N/c1ncn[nH]1`, for which the activity change vs negative control is 53.4%. To `O=C(Nc1cccn(Cc2c(Cl)cccc2Cl)c1=O)c1ccccc1Cl` belongs -1.1% (active); to `Cc1ccc(CNC(=O)C2=CCN(S(=O)(=O)c3ccc(C)cc3)CC2)cc1`, 6.4%; to `Cc1snnc1C(=O)NC(=S)Nc1ccccc1`, 53.9%. To `CC1CCN(c2ccc3c(c2)S(=O)(=O)c2ccccc2C3=O)CC1` belongs -10.9% (active). On to `CCc1ccc(C(C)NC(=O)C2CCCC2)cc1` (centres undefined), for which the activity change vs negative control was 42.6%.

Regarding `OC(CCN1CCOCC1)c1ccccc1` (centres undefined), the activity change vs negative control was -2.1% (active). As to `COc1ccccc1C1C(C(=O)c2ccc(C)o2)=C(O)C(=O)N1c1cc(C)on1` (centres undefined), the activity change vs negative control was 14.4%. To `CN(C(=S)NC(=O)c1ccccc1)C1CCCCC1` belongs 29.8%; to `Cc1ccc(NC(=O)CCc2nc3sc4c(c3c(=O)[nH]2)CCCC4)c(Br)c1`, -0.3% (active). To `O=C(c1ccc(Cl)c(S(=O)(=O)N2CCCC2)c1)N1CCN(c2ccccc2F)CC1` belongs 14.8%; to `O=C(NC(=S)NCCC1=CCCCC1)c1ccc(Br)o1`, 26.5%. To `C/C(=C/CCC(C)C1CCC2(C)C3CCC4C(C)(C)C(=O)CCC4(C)C3=CCC12C)C(=O)O` (centres undefined) belongs 4.1%. As to `O=C(NC(=S)Nc1ccccc1N1CCCC1)c1cccs1`, the activity change vs negative control was 14.1%. To `CCCN(Cc1ccccc1)C(=S)NC(=O)c1ccccc1[N+](=O)[O-]` belongs 120%; to `C=CCn1c(SCC(=O)NCC2CCCO2)nnc1-c1ccccc1` (centres undefined), 8.9%.
